# Inconclusive results are not listed. Unmarked numbers belong to inactive results. The call rests on the fitted dose curve; in most records, active means well fitted inhibition curve with a large enough effect; inconclusive means small, poorly fitted or top-dose-only effect; inactive means flat fitted curve, though single readings scatter.
# Biological target: Luciferin 4-monooxygenase (Photinus pyralis) (UniProt P08659)
# Assay: Biochemical firefly luciferase enzyme assay for NPC (AID 624030);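 further: purified P. pyralis luciferase at 10 nM with luciferin and ATP substrate; 0% = DMSO and -100% = full luciferase inhibition by PTC124 control; nearly all actives have a fitted effect of over 70% in size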
# Conditions: purified P. pyralis luciferase, luminescence, 5 min; series mostly up to 58.6 µM; activity change, negative = inhibition: at the top concentration
# Outline: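 Counter-screen for direct inhibition of the luciferase enzyme by approved-drug library compounds, run at 10 nM enzyme in 50 mM Tris acetate (final). Luminescence was read within 5 min of enzyme-buffer addition and normalized to PTC124 versus DMSO (0%).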
# Sequence of Luciferin 4-monooxygenase (Photinus pyralis) (P08659 whole entry, looked up): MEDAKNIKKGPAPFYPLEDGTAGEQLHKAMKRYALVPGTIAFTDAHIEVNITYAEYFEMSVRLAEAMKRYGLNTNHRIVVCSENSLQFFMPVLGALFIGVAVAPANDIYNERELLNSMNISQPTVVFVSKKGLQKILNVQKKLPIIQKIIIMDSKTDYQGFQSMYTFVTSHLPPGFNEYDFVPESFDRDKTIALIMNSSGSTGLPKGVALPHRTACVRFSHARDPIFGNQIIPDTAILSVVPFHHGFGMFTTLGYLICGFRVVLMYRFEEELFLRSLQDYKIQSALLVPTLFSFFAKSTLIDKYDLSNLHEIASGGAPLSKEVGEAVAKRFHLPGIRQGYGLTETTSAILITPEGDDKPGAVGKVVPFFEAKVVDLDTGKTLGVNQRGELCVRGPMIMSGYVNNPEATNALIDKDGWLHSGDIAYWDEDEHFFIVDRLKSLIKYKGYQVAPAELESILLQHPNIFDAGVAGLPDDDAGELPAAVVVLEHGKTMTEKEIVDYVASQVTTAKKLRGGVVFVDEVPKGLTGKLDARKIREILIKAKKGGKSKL
row,Compound,"activity change, negative = inhibition [%]"
1,CCC(C)(S(=O)(=O)CC)S(=O)(=O)CC,-3.13
2,O=C(CS(=O)C(c1ccccc1)c1ccccc1)NO (stereo not drawn),1.19
3,C/C(=C\c1csc(C)n1)[C@@H]1C[C@@H]2O[C@]2(C)CCC[C@H](C)[C@H](O)[C@@H](C)C(=O)C(C)(C)[C@@H](O)CC(=O)O1,-3.21
